Results published in article PMC5540273 (PLoS ONE, 2017).
Where “and” joins values, the source holds several entries; their conditions need not be identical. Equal entries are not always repeated. Where two headings read alike, the source gives them in different places.

Tests used:
BLK = conditions: concentration: 1 μM, replicates: in singlicate, n = 1
BMPR1A = conditions: concentration: 1 μM, replicates: in singlicate, n = 1
BMPR1B = conditions: concentration: 1 μM, replicates: in singlicate, n = 1
BMPR2 = conditions: concentration: 1 μM, replicates: in singlicate, n = 1
BMX = conditions: concentration: 1 μM, replicates: in singlicate, n = 1
BRAF = conditions: concentration: 1 μM, replicates: in singlicate; n = 1
BRK = test system: T1, BRK; conditions: concentration: 1 μM, replicates: in singlicate, n = 1
T1 construct: gene PTK6

BRSK1 = conditions: concentration: 1 μM, replicates: in singlicate, n = 1
BRSK2 = conditions: concentration: 1 μM, replicates: in singlicate, n = 1
BTK = conditions: concentration: 1 μM, replicates: in singlicate; n = 1
BUB1 = conditions: concentration: 1 μM, replicates: in singlicate, n = 1
CAMK1B = conditions: concentration: 1 μM, replicates: in singlicate, n = 1
CAMK1D = conditions: concentration: 1 μM, replicates: in singlicate, n = 1
CAMK1G = conditions: concentration: 1 μM, replicates: in singlicate, n = 1
CAMK1 = conditions: concentration: 1 μM, replicates: in singlicate, n = 1
CAMK2A = conditions: concentration: 1 μM, replicates: in singlicate, n = 1
CAMK2B = conditions: concentration: 1 μM, replicates: in singlicate, n = 1
CAMK2D = conditions: concentration: 1 μM, replicates: in singlicate, n = 1
CAMK2G = conditions: concentration: 1 μM, replicates: in singlicate, n = 1
CAMK4 = conditions: concentration: 1 μM, replicates: in singlicate, n = 1
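Also: KINOMEscan kinase panel screen.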

CCCCCc1nc2c(N)ncnc2n1CCCCC [SKF-97255]
%Inh (BLK): 16%
%Inh (BMPR1A): 19%
%Inh (BMPR1B): 0%
%Inh (BMPR2): 40%
%Inh (BMX): 3%
%Inh (BRAF): 0%
%Inh (BRK): 0%
%Inh (BRSK1): 0%
%Inh (BRSK2): 22%
%Inh (BTK): 0%
%Inh (BUB1): 0%
%Inh (CAMK1B): 0%
%Inh (CAMK1D): 0%
%Inh (CAMK1G): 15%
%Inh (CAMK1): 0%
%Inh (CAMK2A): 0%
%Inh (CAMK2B): 0%
%Inh (CAMK2D): 6%
%Inh (CAMK2G): 0%
%Inh (CAMK4): 21%

Cc1nnc(-c2ccc3ncc(-c4ccc(S(C)=O)cc4)n3c2)o1 (centres unmarked)
%Inh (BLK): 0%
%Inh (BMPR1A): 9%
%Inh (BMPR1B): 16%
%Inh (BMPR2): 18%
%Inh (BMX): 0%
%Inh (BRAF): 62%
%Inh (BRK): 14%
%Inh (BRSK1): 14%
%Inh (BRSK2): 0%
%Inh (BTK): 24%
%Inh (BUB1): 16%
%Inh (CAMK1B): 6%
%Inh (CAMK1D): 0%
%Inh (CAMK1G): 26%
%Inh (CAMK1): 0%
%Inh (CAMK2A): 0%
%Inh (CAMK2B): 0%
%Inh (CAMK2D): 25%
%Inh (CAMK2G): 27%
%Inh (CAMK4): 0%

NCCNS(=O)(=O)c1ccc(-c2ccnc3[nH]ccc23)cc1 [GSK977617]
%Inh (BLK; 1 µM): 49% and 16%
%Inh (BMPR1A; 1 µM): 10% and 0%
%Inh (BMPR1B; 1 µM): 0% and 22%
%Inh (BMPR2; 1 µM): 18% and 27%
%Inh (BMX; 1 µM): 2% and 0%
%Inh (BRAF): 0%
%Inh (BRK; 1 µM): 0% and 9%
%Inh (BRSK1; 1 µM): 28% and 5%
%Inh (BRSK2; 1 µM): 25% and 0%
%Inh (BTK): 0%
%Inh (BUB1; 1 µM): 69% and 81%
%Inh (CAMK1B; 1 µM): 52% and 70%
%Inh (CAMK1D; 1 µM): 78% and 72%
%Inh (CAMK1G; 1 µM): 44% and 21%
%Inh (CAMK1; 1 µM): 58% and 42%
%Inh (CAMK2A; 1 µM): 16% and 6%
%Inh (CAMK2B; 1 µM): 2% and 0%
%Inh (CAMK2D; 1 µM): 42% and 23%
%Inh (CAMK2G; 1 µM): 42% and 20%
%Inh (CAMK4; 1 µM): 59% and 44%

CSc1ccc(-c2cc3ncnc(SCC(=O)O)c3s2)cc1
%Inh (BLK): 10%
%Inh (BMPR1A): 0%
%Inh (BMPR1B): 0%
%Inh (BMPR2): 0%
%Inh (BMX): 0%
%Inh (BRAF): 0%
%Inh (BRK): 4%
%Inh (BRSK1): 6%
%Inh (BRSK2): 10%
%Inh (BTK): 0%
%Inh (BUB1): 24%
%Inh (CAMK1B): 0%
%Inh (CAMK1D): 0%
%Inh (CAMK1G): 0%
%Inh (CAMK1): 0%
%Inh (CAMK2A): 0%
%Inh (CAMK2B): 0%
%Inh (CAMK2D): 0%
%Inh (CAMK2G): 0%
%Inh (CAMK4): 3%

COc1ccc(CNC(=O)NC2CCN(c3ccnc(Nc4ccc(OC)cc4)n3)C2)cc1 (centres unmarked) [GSK1379727]
%Inh (BLK): 43%
%Inh (BMPR1A): 0%
%Inh (BMPR1B): 0%
%Inh (BMPR2): 30%
%Inh (BMX): 6%
%Inh (BRAF): 0%
%Inh (BRK): 9%
%Inh (BRSK1): 0%
%Inh (BRSK2): 0%
%Inh (BTK): 12%
%Inh (BUB1): 56%
%Inh (CAMK1B): 47%
%Inh (CAMK1D): 21%
%Inh (CAMK1G): 0%
%Inh (CAMK1): 18%
%Inh (CAMK2A): 0%
%Inh (CAMK2B): 0%
%Inh (CAMK2D): 0%
%Inh (CAMK2G): 8%
%Inh (CAMK4): 0%

COc1cc2c(cc1OC[C@@H](O)CO)ncc1c3ccc(C#N)cc3[nH]c21
%Inh (BLK): 24%
%Inh (BMPR1A): 5%
%Inh (BMPR1B): 0%
%Inh (BMPR2): 0%
%Inh (BMX): 0%
%Inh (BRAF): 0%
%Inh (BRK): 0%
%Inh (BRSK1): 0%
%Inh (BRSK2): 0%
%Inh (BTK): 0%
%Inh (BUB1): 94.3%
%Inh (CAMK1B): 27%
%Inh (CAMK1D): 0%
%Inh (CAMK1G): 0%
%Inh (CAMK1): 0%
%Inh (CAMK2A): 89%
%Inh (CAMK2B): 61%
%Inh (CAMK2D): 84%
%Inh (CAMK2G): 61%
%Inh (CAMK4): 0%

Cc1cccc(Cn2ccn3c(=O)cc(N4CCOCC4)nc23)c1 [GSK2297542]
%Inh (BLK): 57%
%Inh (BMPR1A): 0%
%Inh (BMPR1B): 0%
%Inh (BMPR2): 0%
%Inh (BMX): 27%
%Inh (BRAF): 4%
%Inh (BRK): 22%
%Inh (BRSK1): 0%
%Inh (BRSK2): 6%
%Inh (BTK): 0%
%Inh (BUB1): 34%
%Inh (CAMK1B): 19%
%Inh (CAMK1D): 70%
%Inh (CAMK1G): 9%
%Inh (CAMK1): 71%
%Inh (CAMK2A): 0%
%Inh (CAMK2B): 0%
%Inh (CAMK2D): 9%
%Inh (CAMK2G): 28%
%Inh (CAMK4): 20%

NCC(NC(=O)c1cc(-c2cn[nH]c2)c(-c2ccnc3[nH]ccc23)s1)c1ccccc1.O=C(O)C(F)(F)F.O=C(O)C(F)(F)F (centres unmarked) [GSK1325775]
%Inh (BLK): 0%
%Inh (BMPR1A): 0%
%Inh (BMPR1B): 80%
%Inh (BMPR2): 4%
%Inh (BMX): 0%
%Inh (BRAF): 0%
%Inh (BRK): 0%
%Inh (BRSK1): 30%
%Inh (BRSK2): 21%
%Inh (BTK): 0%
%Inh (BUB1): 94.6%
%Inh (CAMK1B): 49%
%Inh (CAMK1D): 50%
%Inh (CAMK1G): 33%
%Inh (CAMK1): 41%
%Inh (CAMK2A): 0%
%Inh (CAMK2B): 12%
%Inh (CAMK2D): 35%
%Inh (CAMK2G): 30%
%Inh (CAMK4): 0%

O=C(NCCNc1ccnc(Nc2ccc(F)cc2)n1)c1cc2ccccc2s1 [GSK1379874]
%Inh (BLK): 23%
%Inh (BMPR1A): 0%
%Inh (BMPR1B): 0%
%Inh (BMPR2): 15%
%Inh (BMX): 1%
%Inh (BRAF): 0%
%Inh (BRK): 29%
%Inh (BRSK1): 0%
%Inh (BRSK2): 0%
%Inh (BTK): 0%
%Inh (BUB1): 49%
%Inh (CAMK1B): 0%
%Inh (CAMK1D): 1%
%Inh (CAMK1G): 0%
%Inh (CAMK1): 1%
%Inh (CAMK2A): 0%
%Inh (CAMK2B): 0%
%Inh (CAMK2D): 7%
%Inh (CAMK2G): 18%
%Inh (CAMK4): 0%

Cc1cccc(-c2nc(-c3ccc(S(C)(=O)=O)cc3)sc2-c2ccncc2)c1
%Inh (BLK): 0%
%Inh (BMPR1A): 0%
%Inh (BMPR1B): 0%
%Inh (BMPR2): 0%
%Inh (BMX): 0%
%Inh (BRAF): 15%
%Inh (BRK): 0%
%Inh (BRSK1): 40%
%Inh (BRSK2): 27%
%Inh (BTK): 0%
%Inh (BUB1): 25%
%Inh (CAMK1B): 0%
%Inh (CAMK1D): 15%
%Inh (CAMK1G): 9%
%Inh (CAMK1): 5%
%Inh (CAMK2A): 0%
%Inh (CAMK2B): 0%
%Inh (CAMK2D): 4%
%Inh (CAMK2G): 5%
%Inh (CAMK4): 0%
